# Results filed as inconclusive are left out. Unmarked numbers belong to inactive results. The call rests on the fitted dose curve; in most records, active means well fitted activation curve with a large enough effect; inconclusive means small, poorly fitted or top-dose-only effect; inactive means no such curve, though single readings can be large or run the other way.
# Molecular target: Cellular tumor antigen p53 (Homo sapiens) (UniProt P04637)
# Assay: Primary qHTS for small molecule compounds that upregulate eGFP-tagged delta133p53alpha (in N-terminal) cells. (AID 2060322);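 further: series mostly up to about 56 µM; 0% = DMSO vehicle and 100% = reference activator; nearly all actives have a fitted effect of over 75% in size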
# Conditions: NCI-H358 eGFP-delta133p53alpha fluorescence, 24 h; activation: hits give high values
# Method in brief: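 NCI-H358 cells pre-induced 24 h with 10 ng/ml doxycycline to express N-terminal eGFP-delta133p53alpha, then dosed 24 h at 37C without doxycycline; fixed, Hoechst-stained, GFP intensity by laser scanning cytometry, normalized to DMSO (0%) and 57.5 uM 5-azacytidine (100%).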
# Cellular tumor antigen p53 (Homo sapiens), sequence (P04637 whole entry, looked up): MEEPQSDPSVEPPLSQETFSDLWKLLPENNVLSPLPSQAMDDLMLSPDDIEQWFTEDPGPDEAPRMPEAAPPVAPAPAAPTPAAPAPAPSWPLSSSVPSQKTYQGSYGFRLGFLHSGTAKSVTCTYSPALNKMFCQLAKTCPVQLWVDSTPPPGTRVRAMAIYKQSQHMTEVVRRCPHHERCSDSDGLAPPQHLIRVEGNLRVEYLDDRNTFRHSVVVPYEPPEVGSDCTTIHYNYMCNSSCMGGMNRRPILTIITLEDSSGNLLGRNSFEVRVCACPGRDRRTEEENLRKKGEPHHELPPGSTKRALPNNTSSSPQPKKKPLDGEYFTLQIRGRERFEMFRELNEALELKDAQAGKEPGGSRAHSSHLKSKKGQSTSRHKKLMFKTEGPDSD
row,SMILES,activation
1,O=C(O)CCC(=O)c1ccc(-c2ccccc2)cc1,-11.9%
2,O=C1c2ccccc2C(=O)C1c1ccccc1,-12.6%
3,Cc1cc(NC(=O)C2=C(O)c3ccccc3S(=O)(=O)N2C)no1,-0.837%
4,Nc1c2ccccc2nc2ccccc12,-7.34%
5,CCN(CC)CC(=O)Oc1ccc(NC(C)=O)cc1,-5.08%
6,COc1cc(OC)nc(O[C@H](C(=O)O)C(OC)(c2ccccc2)c2ccccc2)n1,-22%
7,CC(C)C(=O)SCCCCCCC(=O)Nc1nc(-c2ccccc2)cs1,49.2%
8,CCCOC(=O)c1ccc(N)cc1,0%
9,CCCN1CCCC[C@H]1C(=O)Nc1c(C)cccc1C,9.6%
10,Cc1ccc(/C=N/n2c(-c3ccccc3)csc2=S)cc1,24.3%
11,Nc1ncnc2c1ncn2[C@@H]1O[C@H](COP(=O)(O)O)[C@@H](O)[C@H]1O,5.08%
12,CC(C)(C)NCC(O)COc1ccccc1OCC1CCCO1 (configuration not stated),10.9%
13,Cc1onc(-c2ccccc2)c1C(=O)N[C@@H]1C(=O)N2[C@@H](C(=O)O)C(C)(C)S[C@@H]12,-7.66%
14,COC(=O)[C@@H]1[C@H]2C[C@@H]3c4[nH]c5ccccc5c4CCN3C[C@@H]2CC[C@@H]1O,21.4%
15,O=C(CCCCCCSc1ccc2ccccc2c1)NO,0%
16,Cc1ncc([N+](=O)[O-])n1C,-0.565%
17,O=C1CC(c2ccc(Cl)cc2)CC(=O)N1,-11.9%

# Reference: PubChem BioAssay (NCATS)
